In the library only some 21% were active in any assay of this set; here they are far more common.
CHX counter = Cycloheximide Counterscreen for Small Molecule Inhibitors of Shiga Toxin. AID 2314, 2010. max response, %. actives 12% (n = 300,000). cell reporter, cycloheximide protein synthesis inhibition counterscreen; in the data active = max response mostly above about 13%, no sharp cut-off; inactive = mostly below about 14%; note: read at 38.3 µM for the half of the compounds with a filed dose; 0% is about no effect
Pf growth 96h = Primary qHTS for delayed death inhibitors of the malarial parasite plastid, 96 hour incubation | Potency, µM (titrated, usually from 28.7 µM), for the others: at the highest dose activity change, negative = inhibition, usual class: inhibitors | actives 6.9% (n = 320,000) | P. falciparum luciferase reporter growth, 96 h | AID 504834, 2011; note: potency is the fitted concentration of half-maximal effect; % is set by controls: 0 for no effect and ±100 for the full control effect
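Readout is luminescence from an integrated firefly luciferase in P. falciparum. Red cells, 2% hematocrit and 0.05% parasitemia final, were cultured with compound through two parasite generations (96 hours) at 37 C, 5% CO2.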
Pf growth 48h = Primary qHTS for delayed death inhibitors of the malarial parasite plastid, 48 hour incubation | actives 5.9% (n = 310,000) | Potency, µM (titrated, usually from 28.7 µM), for inactives: top-dose activity change, negative = inhibition, most hits filed as inhibitors | P. falciparum luciferase growth in erythrocytes, 48 h; note: potency is the fitted concentration of half-maximal effect; % is set by controls: 0 for no effect and ±100 for the full control effect
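In quantitative HTS format, infected erythrocytes bearing luciferase-reporter parasites were treated for a single generation at 37 C. Luminescence after adding detection reagent served as the growth measure.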
Shiga toxin inh = A qHTS for Small Molecule Inhibitors of Shiga Toxin; Vero cells, Shiga toxin protein synthesis inhibition reporter; actives 9.2% (n = 290,000); AID 2315, 2010; inhibition, % at 38.7 µM; in the data active = inhibition mostly above about 28%, no sharp cut-off; inactive = mostly below about 43%; note: 0% is about no effect
NS1 inh = qHTS Assay for Inhibitors of Influenza NS1 Protein Function; Potency, µM (highest dose often 46.1 µM), without a hit: at the highest dose activity, positive = more growth; actives 0.4% (n = 270,000); calls by dose curve; note: potency is the fitted concentration of half-maximal effect; actives are rising curves; nearly all actives have a fitted effect of over 50% in size
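Growth recovery, yeast-based: influenza A NS1 expressed in S. cerevisiae causes slow growth, and suppressors are detected by OD600. The parent strain without NS1 is used as positive control.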
Giardia FBPA inh = qHTS Assay for Inhibitors of Fructose-1,6-bisphosphate Aldolase from Giardia Lamblia; purified Giardia FBPA; Potency, µM (top dose mostly 59.6 µM), for the others: top-dose activity, negative = inhibition, hits mostly inhibitors; actives 0.71% (n = 290,000); AID 2451, 2010; note: potency is the fitted concentration of half-maximal effect; % is set by controls: 0 for no effect and ±100 for the full control effect; nearly all actives have a fitted effect of over 55% in size
Target sequence (A8B2U2 whole entry, looked up): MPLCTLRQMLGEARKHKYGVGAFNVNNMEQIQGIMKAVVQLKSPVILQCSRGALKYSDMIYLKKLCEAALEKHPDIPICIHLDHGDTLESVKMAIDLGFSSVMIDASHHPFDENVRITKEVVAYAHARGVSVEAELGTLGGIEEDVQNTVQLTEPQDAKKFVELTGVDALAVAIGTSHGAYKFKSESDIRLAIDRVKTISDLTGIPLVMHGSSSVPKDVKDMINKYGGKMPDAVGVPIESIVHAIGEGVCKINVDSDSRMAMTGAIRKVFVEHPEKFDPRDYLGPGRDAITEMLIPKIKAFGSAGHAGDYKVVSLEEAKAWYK
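40 nM FBPA preincubated 10 min at RT with compound (up to 57.5 uM final), then substrate plus GAPDH/TPI/NAD/arsenate coupling and diaphorase/resazurin added. Fluorescence read after 20 min at RT, 525/598 nm.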
An asterisk follows results filed as active; i = inactive; ? = inconclusive; · = no result given; [ ] = dose if it differs, or a comment. Unless noted, calls come from the whole dose curve; as a rule, active = well fitted curve in the direction sought with a large enough effect; inconclusive = small, poorly fitted or top-dose-only effect, or another doubt; inactive = no such curve, though single readings can be large; an effect the other way counts as inactive or inconclusive.

SMILES | CHX counter | Pf growth 96h | Pf growth 48h | Shiga toxin inh | NS1 inh | Giardia FBPA inh
COC(=O)CSc1nnc(-c2ccccc2OC)o1 | 9 | · | -7% | -6 | -7% | 6%
CCOC(=O)N1CCC(N2C(=O)c3ccccc3C2Nc2ccc3c(c2)OCCO3)CC1 (centres undefined) | 161* | 39% | · | 128* | -40% | ?
COc1ccc(S(=O)(=O)N2CCOCC2)cc1NC(=O)CSc1ccccc1 | -3 | 9% | -6% | -9 | 7% | 3%
Cc1ccc(CNC(=S)NC2CCCCC2)cc1 | -1 | ? | -13% | -3 | -58% | -5%
O=C1c2ccccc2C(Nc2cccnc2)N1Cc1ccccc1 (centres undefined) | -5 | 10µM* | · | -20 | 4% | -10%
COc1ccc(C(=O)NCC(c2ccc3c(c2)OCO3)N2CCN(c3ccc(OC)cc3)CC2)cc1 (centres undefined) | · | 2.6µM* | ? | · | · | ·
COc1ccc(OC)c(C(=O)c2ccccc2)c1 | -2 | i | -3% | -3 | -12% | -7%
Cc1ccc(-n2ncc3c(=O)n(CC(=O)N4CCN(C(=O)c5ccco5)CC4)cnc32)cc1 | · | ? | 1% | · | · | ·
CCOC(=O)C1CCN(C(=O)COC(=O)c2oc3ccccc3c2C)CC1 | · | -7% | 0% | · | · | ·
CCn1cc(CN2CCC(C(=O)Nc3ccc(Oc4cccnc4)cc3)CC2)c(C)n1 | -3 | 5% | ? | -35 | 14% | ·
O=C(N/N=C/c1cc([N+](=O)[O-])ccc1O)c1ccc2c(c1)OCCO2 | 18* | 99% | -91% | 17 | 3% | ?
COc1ccc(-c2noc(N3CCCC(C(=O)Nc4ccccc4F)C3)n2)cc1 (centres undefined) | 6 | 10µM* | 5% | 2 | -8% | 4%
COc1cc2c(cc1OC)CN(C(=O)COc1ccccc1C#N)CC2 | 22* | ? | ? | 19 | 3% | 2%
Cc1ccc(-c2nn3c(C)nnc3c3ccccc23)cc1S(=O)(=O)NC(C)c1ccccc1 (centres undefined) | -3 | 7.4µM* | ? | -4 | -11% | -1%
O=C(O)c1ccccc1-c1ccccc1C(=O)c1ccccc1 | · | · | · | · | -4% | ·
Cc1cc(C(=O)N2CCc3ccccc3C2)on1 | -1 | ? | 47% | -2 | -19% | 3%
Cc1ccnc(SCC(=O)c2cccs2)n1 | 38* | 291% | 145% | 84* | 13% | 1%
O=S(=O)(NCCNc1ncc(C(F)(F)F)cc1Cl)C(F)(F)F | 27 | 31% | 6% | 57* | -90% | -4%
Cc1ccc(Nc2cc(C)nc(N3CCOCC3)n2)cc1 | 26* | 24% | 66% | 81* | -16% | -18%
Cc1nc2c3c(sc2c(=O)[nH]1)NC(=O)CC3c1ccccc1Cl (centres undefined) | 3 | 41% | 2% | -9 | 1% | 4%
CCn1c(C(=O)O)c(CC(=O)N(C)c2ccc(OC)cc2OC)c2ccccc21 | -2 | 12% | -5% | -4 | 8% | 0%
Fc1ccc(/C=N/Nc2nnnn2-c2ccccc2)cc1 | -2 | 8.3µM* | 5% | -6 | -6% | 1%
Cc1cc(C)n(CC(C)NC(=O)c2cc(COc3c(F)cccc3F)on2)n1 (centres undefined) | 5 | i | -10% | -11 | 1% | 0%
NC(N)=N/N=C\c1ccc(O)c(C(=O)O)c1 | · | · | · | · | -1% | ·
COC(=O)C1=C(C(=O)OC)[C@@H]2N(C)c3ccc(OC)cc3[C@@]23C[C@@H](C(=O)OC)N(S(=O)(=O)c2ccc([N+](=O)[O-])cc2)C3=N1 | -4 | 13µM* | 7.4µM* | -5 | -2% | 0%[12.9 µM]
O=C(c1cccc(C(=O)N2CCN(Cc3ccccc3)CC2)c1)N1CCN(Cc2ccccc2)CC1 | -2 | -12% | -18% | 1 | -6% | 4%
COc1ccc(/C=C2/N=C(SCC(=O)Nc3cc(C)on3)N(c3ccccc3)C2=O)cc1 | -2 | 29% | 30% | -12 | -2% | 6%
O=C(Nc1ccc(OC(=O)c2cccnc2)cc1)c1cccnc1 | 0 | 5% | ? | -15 | -8% | -1%

Source: PubChem (National Center for Advancing Translational Sciences (NCATS))
